Test results from PubChem BioAssay (NCI).
Several values for one entry are separate records, joined by “and”; a condition that tells them apart may be missing. Identical values can stand only once. This is part of a sample that, as a whole, favours compounds with a hit. Of some 83,000 tested, about 20% had one in any assay.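 The test compound was applied at a single concentration to cells in 96-well plates for 48 hours, and percent growth was recorded.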 Activity calls are given as the source filed them. How the source made its calls: active means growth percent below 10; inactive means the rest.

Assays:
Assay in all cases: NCI-60 one-dose screen, 48 h (100 = growth as untreated, 0 = no growth, -100 = all killed)
Conditions in all cases: 10 µM unless noted
NCI-H23 lung = test system: NCI-H23 lung
NCI-H226 lung = test system: NCI-H226 lung
NCI-H322M lung = test system: NCI-H322M lung
HOP-62 NSCLC = test system: HOP-62 NSCLC
NCI-H460 lung = test system: NCI-H460 lung
HOP-92 NSCLC = test system: HOP-92 NSCLC
NCI-H522 lung = test system: NCI-H522 lung
A549/ATCC NSCLC = test system: A549/ATCC NSCLC
786-0 renal = test system: 786-0 renal
COLO 205 colon = test system: COLO 205 colon
DU-145 prostate = test system: DU-145 prostate
K-562 leukemia = test system: K-562 leukemia
MALME-3M melanoma = test system: MALME-3M melanoma
MDA-MB-231 breast = test system: MDA-MB-231 breast
RXF 393 renal = test system: RXF 393 renal
SF-268 CNS = test system: SF-268 CNS
SF-295 CNS = test system: SF-295 CNS
SF-539 CNS = test system: SF-539 CNS
UACC-257 melanoma = test system: UACC-257 melanoma
M14 melanoma = test system: M14 melanoma

Measured: growth

Cn1cc(-c2cc3nc(-c4cn(C)c5ncccc45)cc(N)n3n2)c2cc(F)ccc21
active: NCI-H226 lung 3.92% | HOP-62 NSCLC -14.7% | HOP-92 NSCLC -0.741% | MDA-MB-231 breast 3.66% | RXF 393 renal -14.4%
inactive: NCI-H23 lung 21.2% | NCI-H322M lung 52.1% | NCI-H460 lung 37.6% | NCI-H522 lung 22.7% | A549/ATCC NSCLC 19.6% | 786-0 renal 17.6% | COLO 205 colon 47.1% | DU-145 prostate 21.8% | K-562 leukemia 20.7% | MALME-3M melanoma 62% | SF-268 CNS 52.3% | SF-295 CNS 28.3% | SF-539 CNS 12.8% | UACC-257 melanoma 72.7% | M14 melanoma 71.2%

N#CC1=C(c2cccs2)Nc2c(c(-c3ccccc3)nn2-c2ccccc2)C12C(=O)Nc1ccc(Br)cc12 (stereo not given)
inactive: NCI-H226 lung 13% | NCI-H322M lung 26.9% | DU-145 prostate 31.5% | SF-268 CNS 15.7% | UACC-257 melanoma 35.8%
active: NCI-H23 lung 2.18% | HOP-62 NSCLC -75.2% | NCI-H460 lung -46.7% | HOP-92 NSCLC -24.7% | NCI-H522 lung -12.4% | A549/ATCC NSCLC -9.72% | 786-0 renal -22.7% | COLO 205 colon -83% | K-562 leukemia 2.75% | MALME-3M melanoma -18.7% | MDA-MB-231 breast -34% | RXF 393 renal -39.7% | SF-295 CNS -37.3% | SF-539 CNS -62.4% | M14 melanoma -72.1%

Nc1nc(-c2ccccc2)c(N=Nc2ccc(Cl)cc2Cl)s1
active: NCI-H23 lung -43.8% | NCI-H226 lung -17.4% | NCI-H322M lung 4.7% | HOP-62 NSCLC -61.9% | NCI-H460 lung -66.8% | HOP-92 NSCLC -54.1% | NCI-H522 lung -15.3% | 786-0 renal -51.9% | COLO 205 colon -16.6% | DU-145 prostate 2.88% | K-562 leukemia -44.7% | MALME-3M melanoma -47.5% | MDA-MB-231 breast -89.5% | RXF 393 renal -69.7% | SF-268 CNS -46% | SF-295 CNS -90.5% | SF-539 CNS -77.2% | UACC-257 melanoma -2.45% | M14 melanoma -59.6%
inactive: A549/ATCC NSCLC 12.5%

CN(C)c1nc(NCCNS(=O)(=O)c2ccc(C(=O)/C=C/c3ccc(C(F)(F)F)cc3)cc2)nc(N2CCOCC2)n1
active: NCI-H23 lung -64.2% | 786-0 renal -85.1% | DU-145 prostate 3.39% | K-562 leukemia -13.6% | MDA-MB-231 breast -59.1% | RXF 393 renal -76.6% | SF-295 CNS 7.03% | SF-539 CNS -95.4% | M14 melanoma -87.5%
inactive: NCI-H226 lung 60.8% | NCI-H322M lung 72% | HOP-62 NSCLC 80.1% | NCI-H460 lung 28.8% | HOP-92 NSCLC 32.3% | NCI-H522 lung 18.5% | A549/ATCC NSCLC 16.6% | COLO 205 colon 16.1% | MALME-3M melanoma 56.5% | SF-268 CNS 50.5% | UACC-257 melanoma 37.9%

COc1nc(N)ncc1-c1ccc2ncnc(N3CCc4cc(F)c(Cl)cc43)c2c1
active: NCI-H226 lung -40.3% | NCI-H322M lung 3.86% | HOP-62 NSCLC -54.4% | NCI-H460 lung -21.5% | HOP-92 NSCLC -23.8% | A549/ATCC NSCLC 3.34% | 786-0 renal -74.9% | COLO 205 colon -55.5% | MDA-MB-231 breast -22.7% | RXF 393 renal -46.2% | SF-539 CNS 1.76%
inactive: NCI-H23 lung 34.2% | NCI-H522 lung 41.1% | DU-145 prostate 30.6% | K-562 leukemia 31.6% | MALME-3M melanoma 64.3% | SF-268 CNS 54.2% | SF-295 CNS 17.9% | UACC-257 melanoma 78.8% | M14 melanoma 62.4%

COc1ccc(NC(=O)NN2C(=O)c3ccccc3N(C)C2c2ccc(OC)cc2)cc1 (stereo not given)
inactive: NCI-H23 lung 100% | NCI-H226 lung 106% | NCI-H322M lung 95.8% | HOP-62 NSCLC 97.8% | NCI-H460 lung 109% | HOP-92 NSCLC 102% | NCI-H522 lung 93% | A549/ATCC NSCLC 108% | 786-0 renal 65.8% | COLO 205 colon 103% | DU-145 prostate 107% | K-562 leukemia 95.6% | MALME-3M melanoma 95% | MDA-MB-231 breast 98.9% | RXF 393 renal 112% | SF-268 CNS 107% | SF-295 CNS 101% | SF-539 CNS 100% | UACC-257 melanoma 103% | M14 melanoma 70.3%

CC(=O)Nc1cccc(-n2c(COc3ccc(Br)cc3)nc3ccccc32)c1
inactive: NCI-H23 lung 94% and 107% | NCI-H226 lung 76.2% and 107% | NCI-H322M lung 103% and 104% | HOP-62 NSCLC 119% and 114% | NCI-H460 lung 105% and 107% | HOP-92 NSCLC 90% and 108% | NCI-H522 lung 97.1% and 108% | A549/ATCC NSCLC 115% and 108% | 786-0 renal 115% and 103% | COLO 205 colon 108% and 124% | DU-145 prostate 106% and 89.7% | K-562 leukemia 91.4% and 106% | MALME-3M melanoma 96.3% and 98.8% | MDA-MB-231 breast 80% and 102% | RXF 393 renal 82.4% and 106% | SF-268 CNS 91% and 103% | SF-295 CNS 89.6% and 103% | SF-539 CNS 87.4% and 106% | UACC-257 melanoma 130% and 107% | M14 melanoma 109% and 108%
